The text below walks through data of the supplement of paper PMC12669032.

The assay concerns Collinsella aerofaciens. The assay is described as follows: growth AUC relative to DMSO control (median of replicates) (fraction); higher = more growth (less inhibition), active = hit call of the paper. The following applies: 20 µM; 24 h. In a few lines: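 Starting at OD600 0.05, gut bacterial monocultures in mGAM were grown anaerobically at 37 °C with 20 µM compound (1% DMSO) under pierced gas-permeable seals. OD600 was read every hour for 24 h, and the lowest OD of each curve was set to 0. Area under the growth curve was normalised to the plate median of solvent-only wells, or to row and column medians on the industrial chemical plate, and the median of three biological replicates grown on separate days is given.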
Regarding `CN(C)C(=O)Nc1ccc(Cl)c(Cl)c1`, the “growth AUC” value was 0.992 (inactive).

As to `CCOC(=O)C1CC(=O)C(=C(O)C2CC2)C(=O)C1` (centres undefined), the “growth AUC” value was 0.986 (inactive).

On to `COC(=O)C(C)Oc1ccc(Cl)cc1C` (centres undefined), for which the “growth AUC” value is 1.04 (inactive).

As for `FC(F)(F)C(=NOCC1OCCO1)c1ccc(Cl)cc1`, the “growth AUC” value was 0.976 (inactive).

Turning to `NC(=S)Nc1cccc2ccccc12`, the “growth AUC” value is 0.909 (inactive).

For the compound `CC(C)c1cc(Oc2ccccc2)cc(C(C)C)c1NC(=S)NC(C)(C)C`, the “growth AUC” value was 1.03 (inactive).

In the case of `O=[N+](Nc1ccccc1)c1ccccc1`, the “growth AUC” value was 0.965 (inactive).

For the compound `Cc1[nH]n(C)c(=O)c1C(=O)c1ccc(C(F)(F)F)cc1S(C)(=O)=O`, the “growth AUC” value was 1 (inactive).

Consider `O=C=NC1CCC(CC2CCC(N=C=O)CC2)CC1` (centres undefined), for which the “growth AUC” value is 1.02 (inactive).

Take `CCc1cccc(C)c1N(COC(C)C)C(=O)CCl`: the “growth AUC” value is 1.03 (inactive).

For `O=C(Nc1ccc(Cl)cc1C(O)c1ccccc1)c1ccncc1` (centres undefined), the “growth AUC” value was 0.994 (inactive).

In the case of `CNC(=O)Nc1nc2ccccc2s1`, the “growth AUC” value is 0.942 (inactive).

Regarding `CC(C)CNC(=O)N1CCNC1=O`, the “growth AUC” value is 1.08 (inactive).

As for `C/C=C/C(=O)Oc1c(C(C)CCCCCC)cc([N+](=O)[O-])cc1[N+](=O)[O-]` (mixture of isomers), the “growth AUC” value was 0.789 (active).

As for `CCOC(=O)NCCOc1ccc(Oc2ccccc2)cc1`, the “growth AUC” value was 0.984 (inactive).

As to `NC(=O)Cc1cccc2ccccc12`, the “growth AUC” value was 0.981 (inactive).

For the compound `NS(=O)(=O)[O-].[NH4+]`, the “growth AUC” value was 0.998 (inactive).

As to `COC(=O)c1ccc(C(=O)OC)cc1`, the “growth AUC” value was 1.01 (inactive).

In the case of `Nc1cc(Cl)nc(C(=O)O)c1Cl`, the “growth AUC” value is 0.997 (inactive).

Regarding `CCc1cccc(C)c1N(C(=O)C(=O)O)[C@@H](C)C(=O)O`, the “growth AUC” value was 0.986 (inactive).

Turning to `O=S(=O)(Oc1ccc(Cl)cc1)c1ccccc1`, the “growth AUC” value is 0.978 (inactive).

For the compound `Oc1ccc2nc(-c3cscn3)[nH]c2c1`, the “growth AUC” value is 1.01 (inactive).

For the compound `COC(=O)c1csc(C)c1S(=O)(=O)NC(=O)n1nc(OC)n(C)c1=O`, the “growth AUC” value was 0.956 (inactive).

On to `CCCCOCN(C(=O)CS(=O)(=O)[O-])c1c(CC)cccc1CC.[Na+]`, for which the “growth AUC” value was 1.01 (inactive).

Turning to `O.O.O=[N+]([O-])c1ccc([O-])cc1.[Na+]`, the “growth AUC” value was 1.02 (inactive).

Regarding `COCC(=O)N(c1c(C)cccc1C(=O)O)C(C)C(=O)O` (centres undefined), the “growth AUC” value is 1 (inactive).

As to `O=C(O)COc1ccc(Cl)cc1CO`, the “growth AUC” value was 0.96 (inactive).

For the compound `CCOc1ccc2c(c1)C(C)=CC(C)(C)N2`, the “growth AUC” value was 1.02 (inactive).

For the compound `CC(C)CCCCCOC(=O)C(C)Oc1ccc(Cl)cc1Cl` (centres undefined), the “growth AUC” value is 1.02 (inactive).

Turning to `[S]`, the “growth AUC” value was 0.946 (inactive).

Consider `CCCC(C)(C)C(=O)Nc1ccc(Cl)cc1`, for which the “growth AUC” value was 1.02 (inactive).

For the compound `CSc1nnc(C(C)(C)C)c(=O)n1/N=C/C(C)C`, the “growth AUC” value was 1.02 (inactive).

In the case of `O=C(O)CCCc1c[nH]c2ccccc12`, the “growth AUC” value was 0.954 (inactive).

Regarding `C=C1C[C@]23C[C@@]1(O)CC[C@H]2[C@@]12C=C[C@H](O)[C@@](C)(C(=O)O1)[C@H]2[C@@H]3C(=O)O`, the “growth AUC” value was 0.95 (inactive).

Consider `Nc1ccc(S(=O)(=O)Nc2nccs2)cc1`, for which the “growth AUC” value was 0.978 (inactive).

On to `CCCCCCCCCC[N+](C)(C)Cc1ccccc1.[Cl-]`, for which the “growth AUC” value is 0.848 (inactive).

Consider `CN1CCC[C@H]1c1cccnc1`, for which the “growth AUC” value is 1.04 (inactive).

In the case of `O=C1NCCN1`, the “growth AUC” value was 1.02 (inactive).

Turning to `O=C(O)COc1cccc(Cl)c1Cl`, the “growth AUC” value is 0.992 (inactive).
